Our source for the outcome and AC50 values is PubChem BioAssay (EPA / NIEHS).

A short description of test [1]: ATG_PBREM_CIS: Attagene CIS-FACTORIAL HepG2 Assay for human Phenobarbital-responsive Enhancer Module (PBREM) (AID 2282955). Particulars: HepG2 PBREM cis-reporter, Attagene multiplexed transcription; actives raise or lower the signal. In outline: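 HepG2 cells transiently transfected with multiple cis-regulated reporter units measure endogenous transcription factor activity; 24 h compound exposure. Reporter mRNA quantified by RT-PCR, fluorescent labelling, HpaI digestion and capillary electrophoresis; bidirectional fit versus DMSO.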

In test [2] the target is Paired box protein Pax-6 (Homo sapiens) (UniProt P26367). In words: ATG_Pax6_CIS: Attagene CIS-FACTORIAL HepG2 Assay for human Paired Box 6 (PAX6) (AID 2282956). Particulars: HepG2 CIS-FACTORIAL PAX6 reporter transcription, RNA readout; actives raise or lower the signal. In outline: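 Multiplexed cis-reporter HepG2 system; 24 h treatment; reporter mRNA read by RT-PCR/CE fluorescence; bidirectional fit vs DMSO.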

The nature of test [3]: ATG_PXRE_CIS: Attagene CIS-FACTORIAL HepG2 Assay for human Pregnane X Receptor Element (PXRE) (AID 2282957). Particulars: HepG2 Attagene CIS-FACTORIAL PXRE reporter, mRNA; actives raise or lower the signal. The method, boiled down: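 HepG2 cells transiently transfected with cis-element-driven multiplexed reporter units; after 24 h chemical exposure, reporter mRNA measured by RT-PCR, 6-FAM labelling, HpaI digestion and capillary electrophoresis. Bidirectional fitting relative to DMSO.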

A short description of test [4]: ATG_PPRE_CIS: Attagene CIS-FACTORIAL HepG2 Assay for human Peroxisome Proliferator-activated Response Element (PPRE) (AID 2282958). Particulars: HepG2 PPRE cis-element reporter, Attagene transcription factor profiling; actives raise or lower the signal. The method, boiled down:
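HepG2 cells are transiently transfected with multiplexed cis-promoter reporter units to report endogenous PPAR activity. After 24 h dosing, reporter mRNA is read by RT-PCR and capillary electrophoresis. Fitting is bidirectional against DMSO.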

Test [5] can be described thus: ATG_RORE_CIS: Attagene CIS-FACTORIAL HepG2 Assay for human RAR-related Orphan Receptor Element (RORE) (AID 2282959). The settings on record: HepG2 Attagene cis-factorial RORE reporter, mRNA; actives raise or lower the signal. In outline:
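HepG2 cells carrying transiently transfected cis-regulated reporter units; RORE-driven reporter mRNA quantified 24 h post-dosing by RT-PCR, 6-FAM primer extension, HpaI digestion and capillary electrophoresis. Bidirectional fit versus DMSO.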

Test [6] in a line: ATG_Sox_CIS: Attagene CIS-FACTORIAL HepG2 Assay for human SRY-box transcription factor (SOX) (AID 2282960). The settings on record: HepG2 Attagene cis-factorial SOX reporter, mRNA; actives raise or lower the signal. The method, boiled down: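 HepG2 cells transiently transfected with multiple cis-regulated reporter units, then dosed for 24 h. Reporter mRNA quantified by RT-PCR, fluorescent labelling, HpaI digestion and capillary electrophoresis; bidirectional fit versus DMSO.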

Test [7] has as its target Transcription factor Sp1 (Homo sapiens) (UniProt P08047). In words: ATG_Sp1_CIS: Attagene CIS-FACTORIAL HepG2 Assay for human Specificity Protein 1 (Sp1) (AID 2282961). The settings on record: HepG2 Sp1 cis-reporter transcription, actives raise or lower the signal. The method, boiled down:
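HepG2 cells transiently transfected with multiplexed cis-regulated reporter constructs, chemical exposure 24 h. Reporter mRNA quantified by RT-PCR with capillary electrophoresis; bidirectional fit relative to DMSO.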

Test [8] can be described thus: ATG_SREBP_CIS: Attagene CIS-FACTORIAL HepG2 Assay for human Sterol Regulatory Element Binding (SREBP) (AID 2282962). Particulars: HepG2 Attagene cis-factorial SREBP reporter, mRNA; actives raise or lower the signal. The method, boiled down:
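mRNA induction of transfected cis-promoter reporters in HepG2 cells, 24 h post-dose. Detection: RT-PCR with 6-FAM-labelled products, HpaI digest, capillary electrophoresis. DMSO served as negative control and baseline.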

Test [9] has as its target Signal transducer and activator of transcription 3 (Homo sapiens) (UniProt P40763). In words: ATG_STAT3_CIS: Attagene CIS-FACTORIAL HepG2 Assay for human Signal Transducer and Activator of Transcription 3 (STAT3) (AID 2282963). Particulars: HepG2, Attagene cis-factorial STAT3 reporter transcription; actives raise or lower the signal. In outline: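 Transcript-level reporter assay. HepG2 transient MRTU transfection, 24 h exposure, fluorescence detection after RT-PCR and CE; DMSO baseline.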

Test [10] is described as follows: ATG_TA_CIS: Attagene CIS-FACTORIAL HepG2 Assay for human TA Basal Promoter (AID 2282964). The settings on record: HepG2 Attagene CIS-factorial TA basal promoter reporter; actives raise or lower the signal. In outline: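 HepG2 cells transiently transfected with multiple reporter units under cis promoter elements, reporting endogenous transcription factor activity; this endpoint tracks the TA basal promoter as background control. Reporter mRNA after 24 h dosing measured by RT-PCR/capillary electrophoresis; bidirectional fits versus DMSO.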

Where “and” joins values, the source holds several entries; their conditions need not be identical. Equal values may be shown once. Where a structure was tested more than once in an assay, its records may differ in their call. Calls of active or inactive are those of the source. The calls were made as follows: active = hit-call score of the fitted dose curve at least 0.9, where 1 is the maximum; inactive = score below 0.9.

Sequence of Transcription factor Sp1 (Homo sapiens) (P08047 whole entry, looked up): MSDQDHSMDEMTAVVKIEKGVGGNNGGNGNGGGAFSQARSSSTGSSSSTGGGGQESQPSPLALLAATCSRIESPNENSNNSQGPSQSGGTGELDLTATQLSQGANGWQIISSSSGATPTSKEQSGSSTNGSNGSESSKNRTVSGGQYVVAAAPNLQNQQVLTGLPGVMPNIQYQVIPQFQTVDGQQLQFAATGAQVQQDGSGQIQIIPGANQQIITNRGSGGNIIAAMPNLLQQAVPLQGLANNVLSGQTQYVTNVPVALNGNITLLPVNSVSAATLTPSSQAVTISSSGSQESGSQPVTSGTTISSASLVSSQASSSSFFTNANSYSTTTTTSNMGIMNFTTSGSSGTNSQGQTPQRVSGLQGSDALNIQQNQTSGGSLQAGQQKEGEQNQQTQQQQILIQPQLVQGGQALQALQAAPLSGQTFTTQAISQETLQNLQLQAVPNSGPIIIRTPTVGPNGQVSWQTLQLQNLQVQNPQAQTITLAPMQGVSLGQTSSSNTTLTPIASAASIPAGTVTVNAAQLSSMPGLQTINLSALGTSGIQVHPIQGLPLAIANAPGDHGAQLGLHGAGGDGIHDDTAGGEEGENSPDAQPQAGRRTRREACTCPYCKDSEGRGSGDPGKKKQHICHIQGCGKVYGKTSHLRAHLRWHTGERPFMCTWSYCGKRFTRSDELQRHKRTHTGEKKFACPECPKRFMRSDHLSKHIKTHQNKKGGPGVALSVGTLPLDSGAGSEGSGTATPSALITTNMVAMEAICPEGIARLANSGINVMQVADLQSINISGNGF
Sequence of Signal transducer and activator of transcription 3 (Homo sapiens) (P40763 whole entry, looked up): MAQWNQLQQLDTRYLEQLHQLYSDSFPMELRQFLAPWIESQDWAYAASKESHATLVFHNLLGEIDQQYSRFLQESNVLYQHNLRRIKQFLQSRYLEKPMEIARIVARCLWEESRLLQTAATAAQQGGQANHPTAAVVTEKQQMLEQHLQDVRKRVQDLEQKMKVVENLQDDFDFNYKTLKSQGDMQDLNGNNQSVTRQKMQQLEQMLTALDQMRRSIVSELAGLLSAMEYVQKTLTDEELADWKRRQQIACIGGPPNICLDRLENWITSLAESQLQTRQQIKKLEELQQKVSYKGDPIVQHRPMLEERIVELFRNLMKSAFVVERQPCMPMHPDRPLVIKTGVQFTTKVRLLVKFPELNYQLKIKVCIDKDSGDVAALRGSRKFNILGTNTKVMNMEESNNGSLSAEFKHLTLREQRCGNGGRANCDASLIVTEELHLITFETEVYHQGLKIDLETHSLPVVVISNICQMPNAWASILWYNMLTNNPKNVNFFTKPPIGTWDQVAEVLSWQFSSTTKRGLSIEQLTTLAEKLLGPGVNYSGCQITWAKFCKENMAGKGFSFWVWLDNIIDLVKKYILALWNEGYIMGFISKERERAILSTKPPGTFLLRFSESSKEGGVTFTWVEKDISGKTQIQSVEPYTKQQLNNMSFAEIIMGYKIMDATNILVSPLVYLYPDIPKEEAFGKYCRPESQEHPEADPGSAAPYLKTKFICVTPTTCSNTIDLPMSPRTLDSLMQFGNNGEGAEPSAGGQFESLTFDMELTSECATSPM
Sequence of Paired box protein Pax-6 (Homo sapiens) (P26367 whole entry, looked up): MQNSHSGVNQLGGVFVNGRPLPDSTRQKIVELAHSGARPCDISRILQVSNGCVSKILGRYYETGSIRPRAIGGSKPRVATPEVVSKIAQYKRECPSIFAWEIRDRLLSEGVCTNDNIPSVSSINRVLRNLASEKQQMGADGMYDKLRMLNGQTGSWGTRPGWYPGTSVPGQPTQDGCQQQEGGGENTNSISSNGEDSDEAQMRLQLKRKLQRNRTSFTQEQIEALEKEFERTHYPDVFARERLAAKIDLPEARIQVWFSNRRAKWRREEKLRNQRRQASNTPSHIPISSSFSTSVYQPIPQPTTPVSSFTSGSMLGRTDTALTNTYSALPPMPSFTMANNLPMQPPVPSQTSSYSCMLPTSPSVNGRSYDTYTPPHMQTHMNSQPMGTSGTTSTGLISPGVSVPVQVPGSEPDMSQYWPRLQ

For `C=CC(=O)OCC(F)(F)C(F)F`, the result in test [1], in test [2], in test [3], in test [4], in test [5] and in test [6] was inactive. The call in test [7], in test [8], in test [9] and in [10] was inactive.

For the molecule `c1ccc2c(c1)sc1ccccc12`, the result in test [1], in test [2], in [3], in test [4], in test [5] and in test [6] was inactive. Moreover, the outcome in [7], in [8], in [9] and in [10] was inactive.

As to `CCOc1ccc(C(C)(C)COCc2cccc(Oc3ccccc3)c2)cc1`, the result in test [1], in test [2], in test [4], in [5], in test [6] and in [7] was inactive. For the same molecule, the molecule was classed as inactive in test [8], in test [9] and in test [10]. In addition, in [3], the AC50 is 1.93 µM (active).

As for `C/C(=N\NC(=O)Nc1cc(F)cc(F)c1)c1ncccc1C(=O)O`, the outcome in test [1], in test [2], in test [3], in [5], in test [6] and in test [7] was inactive. Besides, the molecule was called inactive in [8], in test [9] and in test [10]. The AC50 in [3] is 172 µM (active).

Regarding `CCCCc1ccccc1`, the outcome in test [1], in test [2], in test [3], in test [4], in [5] and in test [6] was inactive. Also, the result in test [7], in test [8], in test [9] and in [10] was inactive.

Take `CC(C)CBr`: the result in test [1], in test [2], in test [3], in [4], in [5] and in test [6] was inactive. Moreover, the molecule was classed as inactive in [7], in [8], in test [9] and in test [10].

In the case of `O=C(O)C(F)(F)OC(F)(F)C(F)(F)OC(F)(F)F`, the outcome in test [1], in test [2], in test [3], in test [5], in [6] and in [7] was inactive. Besides, the molecule was classed as inactive in test [8], in test [9] and in test [10]. Further, in test [4], the AC50 is 96.5 µM (active) and 114 µM (active).

Consider `CCOP(=S)(NC(C)C)Oc1ccccc1C(=O)OC(C)C` (stereo not given), for which the outcome in test [1], in test [2], in test [4], in [6], in test [7] and in test [8] was inactive. Besides, the molecule was called inactive in [9] and in test [10]. The values for the AC50 in test [3] and in [5] were 0.699 µM (active) and 46.6 µM (active), respectively.

As to `O=S1(=O)OCC2C(CO1)C1(Cl)C(Cl)=C(Cl)C2(Cl)C1(Cl)Cl` (stereo not given), the result in test [1], in test [4], in test [5], in test [6], in test [9] and in [10] was inactive. The AC50 in [2] was 100 µM (active); in test [3], 1.58 µM (active); in test [7], 172 µM (active); in test [8] it was 100 µM (active).

On to `CC1(C)CN=C(NN=C(/C=C/c2ccc(C(F)(F)F)cc2)/C=C/c2ccc(C(F)(F)F)cc2)NC1`, for which the result in test [1], in test [2] and in test [5] was inactive. In addition, the AC50 in test [3] is 4.77 µM (active); in test [4], 3.92 µM (active); in [6] it was 15.4 µM (active); in test [7], 16.6 µM (active); in test [8] it was 19.7 µM (active); in [9], 20.2 µM (active). Further, the AC50 in [10] is 3.76 µM (active).

Consider `CCCCCCCc1ccc(O)cc1`, for which the outcome in test [1], in test [2], in test [3], in [4], in test [5] and in test [7] was inactive. In addition, the outcome in test [8], in [9] and in test [10] was inactive. Further, in [3], the AC50 was 8.05 µM (active) and 14.2 µM (active) and 16.6 µM (active).

Take `O=C(O)C(F)(F)OC(F)(F)C(F)(F)OC(F)(F)C(=O)O`: the result in test [1], in test [2], in test [3], in test [4], in test [5] and in [6] was inactive. The call in test [7], in test [8], in test [9] and in [10] was inactive.

On to `OCC(F)(F)OC(F)(F)C(F)(F)OC(F)(F)C(F)(F)OC(F)(F)CO`, for which the result in test [1], in [2], in test [4], in test [5], in [6] and in test [7] was inactive. The molecule was classed as inactive in test [8], in test [9] and in test [10]. Also, the AC50 in test [3] was 13.9 µM (active).

With `O=c1ssc(Cl)c1Cl`, the AC50 in test [1] was 50.3 µM (active); in test [2], 62.5 µM (active); in test [6], 50.1 µM (active); in test [7], 51.6 µM (active). Also, the molecule was classed as inactive in [3], in test [4], in test [5], in [8], in [9] and in test [10].

Consider `CC(O)C(F)(F)C(F)(F)F` (stereo not given), for which the result in [1], in test [2], in [3], in [4], in test [5] and in test [6] was inactive. The molecule was called inactive in [7], in [8], in test [9] and in test [10].

On to `N#Cc1cc([N+](=O)[O-])ccc1N`, for which the result in [1], in [2], in test [3], in [4], in test [5] and in test [6] was inactive. The molecule was called inactive in [7], in [8], in test [9] and in [10].

With `ClC1=C(Cl)C2(Cl)C3C(Cl)C(Cl)CC3C1(Cl)C2(Cl)Cl` (stereo not given), the outcome in [1], in test [2], in test [4], in test [5], in test [6] and in [7] was inactive. Also, the outcome in test [8] and in [9] was inactive. Also, the AC50 is 2.38 µM (active) in [3] and 39.1 µM (active) in test [10].

Regarding `O=NN1CCCC1`, the result in [1], in test [2], in [3], in test [4], in test [5] and in test [7] was inactive. Moreover, the call in test [8], in test [9] and in test [10] was inactive.

As for `N#Cc1ccc(O)cc1`, the result in test [1], in [2], in test [3], in test [4], in test [5] and in [7] was inactive. The call in test [8], in [9] and in test [10] was inactive.

On to `Cc1c([N+](=O)[O-])cc2c(c1[N+](=O)[O-])C(C)(C)CC2(C)C`, for which the result in test [1], in test [2], in test [4], in [5], in test [7] and in test [9] was inactive. The result in [10] was inactive. Further, the AC50 was 0.964 µM (active) in test [3] and 7.71 µM (active) in [8].

Take `O=c1[nH]c2ccccc2c(=O)o1`: the result in [1], in test [2], in [3], in test [4], in [5] and in test [7] was inactive. The outcome in test [8], in [9] and in test [10] was inactive.

Take `O=C(CBr)OCc1ccccc1`: the outcome in test [1], in [2], in test [3], in test [4], in test [5] and in test [7] was inactive. The molecule was called inactive in [8], in test [9] and in test [10].

As for `CN(C)C(=O)Cl`, the outcome in test [1], in [2], in [3], in test [4], in test [5] and in test [6] was inactive. For the same molecule, the call in [7], in test [8], in [9] and in test [10] was inactive.

`CSC(C)(C)C=NO`: the result in [1], in test [2], in [3], in test [4], in [5] and in test [6] was inactive. Further, the result in [7], in [8], in test [9] and in test [10] was inactive.

What is called AC50 is the midpoint of the concentration-response curve, whichever way the signal moves.
